From PubChem BioAssay (Tox21) come the findings set out here.

Where “and” joins values, the source holds several entries; their conditions need not be identical. Identical values can stand only once. Records with an inconclusive call do not appear. Entries that show only a call come without a potency. A structure can be active in one record and inactive in another. Calls of active or inactive are those of the source. Calls follow the shape of the dose curve; as a rule, active = well fitted inhibition curve with a large enough effect in the repeat runs; inconclusive = weak or mixed curves, or effect the other way; inactive = no such curve, though single readings can be large or run the other way.
Potency is read from the fitted curve at half-maximal effect.

The target in the assay is Nuclear receptor subfamily 1 group I member 3 (Homo sapiens) (UniProt Q14994). In words: qHTS assay to identify small molecule antagonists of the constitutive androstane receptor (CAR) signaling pathway (AID 1224838).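 Also: HepG2 cells stably expressing hCAR with CYP2B6 luciferase reporter stimulated by CITCO; nearly all actives have a fitted effect of over 40% in size.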 Particulars: HepG2-CYP2B6-hCAR luciferase, CITCO-stimulated, 24 h; series mostly up to 92.4 µM. The text has this: U.S. Tox21 Program National Center for Advancing Translational Sciences [NCATS] NIH Chemical Genomics Center [NCGC] U.S. Environmental Protection Agency [EPA] National Institutes of Environmental Health Sciences [NIEHS] National Toxicology Program [NTP] U.S. Food and Drug Administration [FDA] Tox21 Assay Overview: The constitutive androstane receptor (CAR) is a nuclear receptor which regulates multiple drug metabolizing enzymes (DMEs) and transporters. Activating CAR will generally increase the transcription and subsequent translation of CYP2B6 and CYP3A4. These two DMEs represent about 50% of the drug metabolizing potential in the body. When CAR is deactivated, the metabolizing potential in the body will decrease, subsequently increasing the toxicity in the body or lowering the therapeutic potential of a pro-drug. Recently, there have also been studies performed indicating CARs role in energy metabolism and cancer therapy. Therefore, inhibiting CARs activity could have a potential effect on diabetes and cancer. Identifying environmental toxins and compounds which modulate CAR, through the use of the Tox21 10K compound collection, will be an important step in determining the toxicity and potential therapeutic effects these factors will have on the human body.
Nuclear receptor subfamily 1 group I member 3 (Homo sapiens), sequence (Q14994 whole entry, looked up): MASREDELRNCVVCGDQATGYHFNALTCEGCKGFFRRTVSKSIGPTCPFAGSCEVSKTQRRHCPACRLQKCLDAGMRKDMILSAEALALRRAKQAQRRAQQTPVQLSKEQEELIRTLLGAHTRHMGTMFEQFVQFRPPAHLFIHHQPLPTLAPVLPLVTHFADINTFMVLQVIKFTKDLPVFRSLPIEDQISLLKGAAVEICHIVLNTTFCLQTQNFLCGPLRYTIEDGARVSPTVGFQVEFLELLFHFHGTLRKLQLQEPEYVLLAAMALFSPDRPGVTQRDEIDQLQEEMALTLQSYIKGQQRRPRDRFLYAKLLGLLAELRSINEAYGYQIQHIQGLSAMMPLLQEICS
Tox21 Assay Protocol Summary: A double-stable (hCAR and CYP2B6-2.2kb) transfected cell line, derived from human hepatoma (HepG2) cells, was utilized for the duration of the quantitative high-throughput screens. The HepG2-CYP2B6-hCAR cells suspended in DMEM culture medium supplemented with 10% FBS, 5 ug/mL blasticidin, 0.5 mg/mL geneticin, 100 U/mL penicillin and 100 ug/mL streptomycin were dispensed at 2500 cells/4 uL/well in 1536-well white solid bottom plates using a Multidrop Combi. After the assay plates were incubated at 37 C/5% CO2 for 4 hrs, 23 nL of compounds at 15 concentrations (from 5-48 columns) or positive control (from 1 to 4 columns) were transferred to the assay plates using a Pintool station. One uL of CITCO, was added using a Flying Reagent Dispenser to generate a final concentration of 50 nM CITCO inside each well. After a 24 hr incubation period at 37 C/5% CO2, four uL of ONE-Glo reagent was added into the assay plates using a Flying Reagent Dispenser. After a 30 min incubation period at room temperature, the luminescence intensity in the assay plates was measured using a ViewLux plate reader.
(In qHTS, concentration-response curves come from the screen itself.)
As for `COC(=O)Nc1nc2ccc(Sc3ccccc3)cc2[nH]1`, the Potency entry is “inactive”.

Regarding `O=C(c1ccc(O)cc1)c1ccc(O)cc1O`, the Potency entry is “inactive”.

Turning to `Cn1c([N+](=O)[O-])cnc1COC(N)=O`, the Potency result is “inactive”.

For the compound `NC(=O)NNc1ccccc1`, the Potency result was “inactive”.

`CCCCCCCCC`: the Potency result is “inactive”.

For `CCCCC(CC)C(=O)OCCOCCOCCOC(=O)C(CC)CCCC` (stereo not given), the Potency entry was “inactive”.

On to `NC(=O)/N=N/C(N)=O`, for which the Potency entry was “inactive”.

Consider `CN(CCOc1ccc(CC2SC(=O)NC2=O)cc1)c1ccccn1` (stereo not given), for which the Potency result is “inactive”.

For `Cc1cc(NS(=O)(=O)c2ccc(N)cc2)no1`, the Potency result is “inactive”.

In the case of `Cc1cc(Cc2ccc(N)c(C)c2)ccc1N`, the Potency entry was “inactive”.

As for `C[C@@H]1O[C@@H](OC[C@H]2O[C@@H](Oc3c(-c4ccc(O)c(O)c4)oc4cc(O)cc(O)c4c3=O)[C@H](O)[C@@H](O)[C@@H]2O)[C@H](O)[C@H](O)[C@H]1O`, the Potency result is “inactive”.

`C[C@@H](O)[C@H]1C(=O)N2C(C(=O)O)=C(S[C@@H]3CN[C@H](C(=O)N(C)C)C3)[C@H](C)[C@H]12`: the Potency entry is “inactive”.

`NS(=O)(=O)c1cc2c(cc1Cl)NC=NS2(=O)=O`: the Potency result was “inactive”.

As to `CN(C)c1cccc(O)c1`, the Potency result is “inactive”.

Regarding `CC(=O)CCc1ccccc1`, the Potency result is “inactive”.

Turning to `C=CC(=O)OCCCCCCCC(C)C`, the Potency result was “inactive”.

`CC(=O)Nc1ccc(C(=O)O)cc1`: the Potency result was “inactive”.

As to `O=S(=O)(O)CCS`, the Potency result was “inactive”.

Take `c1ccc2[nH]cnc2c1`: the Potency result is “inactive”.

Take `O=C1CCCCC1`: the Potency entry was “inactive”.

As to `CCCCCCC(C)(C)S`, the Potency entry was “inactive”.

Take `O=C(O)c1ccc([N+](=O)[O-])cc1`: the Potency entry is “inactive”.

Consider `Cc1ccc(C)c(C)c1`, for which the Potency result was “inactive”.

For `O=S(=O)(Oc1ccc(Cl)cc1Cl)c1ccccc1`, the Potency entry was “inactive”.

Turning to `S=c1nc[nH]c2nc[nH]c12`, the Potency was 1.5 µM (active) and 3.35 µM (active).

Regarding `CC1CC(OC(=O)c2ccccc2O)CC(C)(C)C1` (stereo not given), the Potency entry is “inactive”.

With `C/C=C(C)/C=C/C=C(C)C`, the Potency entry was “inactive”.

Take `NCc1cccc(CN)c1`: the Potency entry was “inactive”.

On to `CCc1ccccc1O`, for which the Potency entry is “inactive”.

Consider `CCCCC(CC)COC(C)=O` (stereo not given), for which the Potency entry is “inactive”.

Turning to `C=C(C)C(=O)OCC(CC)(COC(=O)C(=C)C)COC(=O)C(=C)C`, the Potency result is “inactive”.

Take `CCCCCCCCCCCCN`: the Potency entry is “inactive”.

Consider `CC#C[C@]1(O)CC[C@H]2[C@@H]3CCC4=CC(=O)CCC4=C3[C@@H](c3ccc(N(C)C)cc3)C[C@@]21C`, for which the Potency result is “inactive”.

`CCCCCC/C=C/CCCCCCCC(=O)O`: the Potency result is “inactive”.

`Cc1cc(=O)[nH]c(C(C)C)n1`: the Potency result was “inactive”.

On to `O=C(Cl)c1c(Cl)c(Cl)c(C(=O)Cl)c(Cl)c1Cl`, for which the Potency result was “inactive”.

For `COC(=O)c1ccc(C(=O)OC)cc1`, the Potency was 6.95 µM (active) and inactive.

Take `CC1Cc2ccccc2N1NC(=O)c1ccc(Cl)c(S(N)(=O)=O)c1` (stereo not given): the Potency result is “inactive”.

Take `CC1=C(/C=C/C(C)=C/C=C/C(C)=C/CO)C(C)(C)CCC1`: the Potency entry was “inactive”.

For the compound `CCC(C)C=O` (stereo not given), the Potency entry is “inactive”.
